Cathepsin G inh: human cathepsin G inhibitors, primary screen, biochemical, pooled compound mixtures, AMC fluorescence; purified enzyme, AMC-tetrapeptide fluorescence; AID 581, 2007; inhibition, % at 5 µM (by protocol); 62,000 tested, 0.2% active;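 active = inhibition above 20% in each of the two mixture wells holding the compound; inactive = inhibition of 20% or less in either well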;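 note: 0% = enzyme control without mixture and 100% = blank lacking enzyme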
CatS inh: inhibitors of human cathepsin S, biochemical, compound mixtures | P25774 | recombinant cathepsin S, AMC dipeptide fluorescence, pooled mixtures | inhibition, %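 (tested at 5 µM per compound within 10-compound mixtures)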 | AID 501, 2006 | 62,000 tested, 0.06% active; in the data active = inhibition above about 32%, passing the limit was not always enough;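 note: 0% = enzyme without compound and 100% = blank without enzyme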
C1s block: complement C1s protease inhibitors, primary screen, biochemical, 10-compound mixtures | purified C1s, fluorogenic AMC substrate, pooled mixtures | mean inhibition % of two 10-compound mixtures (active compounds read high), % at 5 µM (by protocol) | 62,000 tested, 0.16% active;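 active = inhibition above 20% in each of the two 10-compound mixture wells holding the compound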;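 note: 0% = enzyme wells lacking compound mixture and 100% = no-enzyme blank wells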
Target sequence (P09871 16-437 limits assumed): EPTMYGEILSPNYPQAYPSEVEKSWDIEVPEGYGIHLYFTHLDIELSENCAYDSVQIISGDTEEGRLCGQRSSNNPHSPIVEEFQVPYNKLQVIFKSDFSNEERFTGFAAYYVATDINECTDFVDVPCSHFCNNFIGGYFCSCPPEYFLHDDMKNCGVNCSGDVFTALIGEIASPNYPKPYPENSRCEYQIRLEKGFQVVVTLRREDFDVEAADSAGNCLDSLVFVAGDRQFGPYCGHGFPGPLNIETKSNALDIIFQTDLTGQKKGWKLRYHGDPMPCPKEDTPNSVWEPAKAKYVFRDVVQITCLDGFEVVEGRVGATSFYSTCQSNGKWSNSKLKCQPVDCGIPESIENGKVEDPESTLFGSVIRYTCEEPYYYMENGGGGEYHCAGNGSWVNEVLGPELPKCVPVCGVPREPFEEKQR
Target sequence (P09871 438-688 limits assumed): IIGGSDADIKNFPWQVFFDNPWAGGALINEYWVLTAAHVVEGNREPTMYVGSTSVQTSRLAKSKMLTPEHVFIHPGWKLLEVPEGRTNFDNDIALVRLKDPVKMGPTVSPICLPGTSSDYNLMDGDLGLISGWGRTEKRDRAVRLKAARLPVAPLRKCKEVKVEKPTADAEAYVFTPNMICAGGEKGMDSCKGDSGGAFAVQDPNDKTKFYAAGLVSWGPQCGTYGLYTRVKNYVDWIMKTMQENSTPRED
CatB block: human cathepsin B inhibitors, primary screen, biochemical, fluorogenic substrate. purified cathepsin B, fluorescence. inhibition, %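 (tested at 10 µM)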. 63,000 tested, 0.1% active; in the data active = inhibition above about 21%;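 note: 0% = enzyme with no compound and 100% = no enzyme blank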
CatB mix inh: cathepsin B inhibitors from pooled compounds, primary screen, biochemical, compound mixtures, AMC fluorescence. P07858. Purified cathepsin B, AMC dipeptide fluorescence. inhibition, %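 (ten-compound pools at 5 µM per compound and 50 µM total)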. 62,000 tested, 0.06% active; in the data active = inhibition above about 22%, passing the limit was not always enough;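 note: 0% = enzyme without compound and 100% = no enzyme blank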
CatL block: inhibitors of human cathepsin L, biochemical | Procathepsin L (Homo sapiens), P07711 | purified cathepsin L, fluorogenic substrate, fluorescence | inhibition, %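 (tested at 10 µM)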 | 58,000 tested, 0.17% active; in the data active = inhibition above about 45%;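 note: 0% = enzyme with no compound and 100% = no enzyme blank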
An asterisk follows results filed as active. In the library only some 0.58% were active in any assay of this set; here they are far more common.

SMILES	Cathepsin G inh	CatS inh	C1s block	CatB block	CatB mix inh	CatL block
O/N=C1\CCC2CN(C3CCCCC3)CC2C1 (centres undefined)	6	-8	-29	5	1	1
CCOc1cc(-c2nc3c(C)cccn3c2NCC2CCCO2)ccc1O (centres undefined)	-5	-4	-34	-1	-2	-70
CN(C)C(=O)CSc1nnc([C@@H](N)Cc2ccccc2)o1	11	9	0	1	-3	103*
CC1CN=C(Nc2cccc3ccccc23)S1 (centres undefined)	30	8	35*	3	6	23
Cn1ncnc2c(=O)n(C)c(=O)nc1-2	7	70*	-82	83*	80*	85*
CN1C(=O)N(C)C(=O)C(CCc2ccncc2)(Cc2ccc3c(c2)OCO3)C1=O	7	-9	12	0	2	-19
